Hits are enriched below; roughly 3.5% of the tested compounds scored in any of these assays.
mHTT CaM bind = disrupts binding of mutant huntingtin to calmodulin; 190,000 compounds, 3.6% hits; AlphaScreen His-mHTT/GST-CaM binding, luminescence; inhibition, % at 15 µM; P42858;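 further: 0% = both proteins with DMSO and 100% = one protein alone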
Target sequence (P42858 whole entry, looked up, stated change not applied): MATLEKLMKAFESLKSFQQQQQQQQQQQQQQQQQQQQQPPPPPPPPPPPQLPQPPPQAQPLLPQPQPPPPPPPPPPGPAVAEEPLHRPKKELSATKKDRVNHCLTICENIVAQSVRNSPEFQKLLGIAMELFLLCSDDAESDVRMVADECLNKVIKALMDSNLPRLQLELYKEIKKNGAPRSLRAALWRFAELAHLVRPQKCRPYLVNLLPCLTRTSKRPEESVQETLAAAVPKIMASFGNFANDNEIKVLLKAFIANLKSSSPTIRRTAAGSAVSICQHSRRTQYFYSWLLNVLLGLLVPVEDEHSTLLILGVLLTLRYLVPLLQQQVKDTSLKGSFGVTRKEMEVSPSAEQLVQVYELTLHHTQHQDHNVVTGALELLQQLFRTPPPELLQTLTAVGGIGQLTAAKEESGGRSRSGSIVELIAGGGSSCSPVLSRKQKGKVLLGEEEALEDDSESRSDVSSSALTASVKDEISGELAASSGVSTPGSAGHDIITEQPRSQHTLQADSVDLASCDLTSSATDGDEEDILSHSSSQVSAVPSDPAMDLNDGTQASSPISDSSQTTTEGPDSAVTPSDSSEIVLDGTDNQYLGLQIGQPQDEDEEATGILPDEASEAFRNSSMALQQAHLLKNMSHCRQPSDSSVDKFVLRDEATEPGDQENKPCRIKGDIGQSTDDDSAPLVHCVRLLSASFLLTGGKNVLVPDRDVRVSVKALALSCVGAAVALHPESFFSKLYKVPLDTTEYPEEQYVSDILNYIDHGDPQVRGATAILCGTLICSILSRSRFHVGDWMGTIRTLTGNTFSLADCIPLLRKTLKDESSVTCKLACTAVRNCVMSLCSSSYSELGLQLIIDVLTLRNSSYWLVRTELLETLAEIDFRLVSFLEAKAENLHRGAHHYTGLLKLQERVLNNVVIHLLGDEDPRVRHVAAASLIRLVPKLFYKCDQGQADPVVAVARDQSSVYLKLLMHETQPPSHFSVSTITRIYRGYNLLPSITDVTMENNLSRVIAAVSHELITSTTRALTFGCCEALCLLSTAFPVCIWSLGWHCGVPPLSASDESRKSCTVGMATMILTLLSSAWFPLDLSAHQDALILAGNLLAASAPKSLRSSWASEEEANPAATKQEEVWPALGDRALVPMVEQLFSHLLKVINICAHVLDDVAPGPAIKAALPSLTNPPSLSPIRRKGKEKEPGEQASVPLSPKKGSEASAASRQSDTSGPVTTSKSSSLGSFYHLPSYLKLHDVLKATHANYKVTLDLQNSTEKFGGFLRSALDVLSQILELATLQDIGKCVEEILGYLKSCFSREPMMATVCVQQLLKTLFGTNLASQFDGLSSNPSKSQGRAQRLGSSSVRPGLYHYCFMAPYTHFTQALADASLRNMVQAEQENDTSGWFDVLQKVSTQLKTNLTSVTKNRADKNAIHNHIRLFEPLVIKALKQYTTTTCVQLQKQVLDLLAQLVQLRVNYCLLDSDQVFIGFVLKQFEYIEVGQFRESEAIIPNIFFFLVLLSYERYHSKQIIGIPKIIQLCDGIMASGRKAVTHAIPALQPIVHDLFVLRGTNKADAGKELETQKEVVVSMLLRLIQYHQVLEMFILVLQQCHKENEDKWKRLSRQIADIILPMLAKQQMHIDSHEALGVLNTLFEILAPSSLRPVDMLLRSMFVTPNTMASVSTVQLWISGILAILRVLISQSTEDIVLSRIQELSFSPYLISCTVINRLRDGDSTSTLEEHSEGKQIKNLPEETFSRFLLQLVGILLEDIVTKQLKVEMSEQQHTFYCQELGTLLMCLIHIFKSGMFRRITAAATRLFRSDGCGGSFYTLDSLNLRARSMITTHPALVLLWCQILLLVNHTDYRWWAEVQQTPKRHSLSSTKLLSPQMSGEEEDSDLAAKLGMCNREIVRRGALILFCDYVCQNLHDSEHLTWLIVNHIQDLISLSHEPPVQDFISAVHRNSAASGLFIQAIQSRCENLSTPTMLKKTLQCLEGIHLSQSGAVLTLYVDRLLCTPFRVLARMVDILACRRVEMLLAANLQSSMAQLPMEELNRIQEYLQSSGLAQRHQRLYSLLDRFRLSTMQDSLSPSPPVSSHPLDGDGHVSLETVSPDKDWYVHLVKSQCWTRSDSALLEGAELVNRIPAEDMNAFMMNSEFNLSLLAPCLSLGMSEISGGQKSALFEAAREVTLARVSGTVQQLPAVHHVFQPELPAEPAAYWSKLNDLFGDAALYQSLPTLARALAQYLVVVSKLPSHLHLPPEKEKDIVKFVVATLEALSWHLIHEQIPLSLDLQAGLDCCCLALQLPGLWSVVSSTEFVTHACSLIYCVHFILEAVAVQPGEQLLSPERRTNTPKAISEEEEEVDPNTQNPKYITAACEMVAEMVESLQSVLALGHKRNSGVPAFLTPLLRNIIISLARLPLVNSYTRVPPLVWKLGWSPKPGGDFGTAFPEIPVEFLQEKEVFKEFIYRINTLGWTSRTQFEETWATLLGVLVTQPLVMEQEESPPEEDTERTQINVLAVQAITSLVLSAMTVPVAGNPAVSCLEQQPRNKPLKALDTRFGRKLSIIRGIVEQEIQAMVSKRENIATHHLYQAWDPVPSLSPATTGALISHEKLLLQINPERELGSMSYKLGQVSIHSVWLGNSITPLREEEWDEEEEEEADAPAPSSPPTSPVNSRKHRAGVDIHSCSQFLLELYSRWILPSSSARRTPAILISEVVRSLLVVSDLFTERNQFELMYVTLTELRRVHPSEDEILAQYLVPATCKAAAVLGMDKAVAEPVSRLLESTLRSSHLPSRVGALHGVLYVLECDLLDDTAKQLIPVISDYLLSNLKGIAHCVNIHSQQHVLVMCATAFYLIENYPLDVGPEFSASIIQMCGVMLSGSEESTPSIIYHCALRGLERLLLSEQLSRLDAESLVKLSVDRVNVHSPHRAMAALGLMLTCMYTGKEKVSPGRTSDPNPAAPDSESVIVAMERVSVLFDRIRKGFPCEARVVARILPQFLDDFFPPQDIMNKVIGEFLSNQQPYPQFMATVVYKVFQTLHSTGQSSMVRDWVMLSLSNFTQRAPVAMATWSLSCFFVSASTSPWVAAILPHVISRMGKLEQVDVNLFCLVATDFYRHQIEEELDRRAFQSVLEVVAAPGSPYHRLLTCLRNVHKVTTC
Pf apPOL block = Pf-apPOL DNA polymerase inhibition; Recombinant Pf-apPOL, molecular beacon fluorescence, 1.5 h; inhibition, % at 10 µM; 210,000 compounds, 0.25% hits
Starred values were filed as active, the others as inactive; nt = no result given. No stated cut-off is given here; in the data, active means inhibition above about 50%; inactive means the rest.

SMILES	mHTT CaM bind	Pf apPOL block
COc1ccc(C2CC(c3cccc(Br)c3)Nc3ncnn32)cc1OC (stereo unspecified)	39	1
CCOc1ccc(NC(=O)C2CCCN(c3nnc4ccccn34)C2)cc1 (stereo unspecified)	5	-4
O=C(NCC1CCCO1)c1cc2n(n1)C(C(F)(F)F)CC(c1ccco1)N2 (stereo unspecified)	-4	-2
COc1cc(CN2CCN(c3cc(C)ccc3C)CC2)cc(I)c1O	85*	-3
COc1ccc(C2Nc3c(C)ccc(Cl)c3C3C=CCC32)cc1[N+](=O)[O-] (stereo unspecified)	33	-6
OCCn1c(-c2ccc(I)cc2)csc1=Nc1ccccc1	66*	-2
COc1ccc2[nH]cc(CN3CCC(C(=O)NC(C)c4ccc(F)cc4)CC3)c2c1 (stereo unspecified)	68*	1
CC(=O)c1ccc(N2CCN(Cc3ccc(Br)s3)CC2)cc1	5	-5
COc1ccc(OC)c(NC(=O)N2CC3CCCN3c3ccccc32)c1 (stereo unspecified)	83*	1
Cc1ccc(-c2csc(Nc3ccc(C(=O)O)cc3)n2)cc1C	18	-5
CCN(CC)c1ccc(N=Cc2c[nH]c3ccccc23)cc1	83*	-6
COc1cccc(N2CCN(C(=O)c3ccc4c(c3)NC(=O)C3CCCCN43)CC2)c1 (stereo unspecified)	30	2
Cc1sc2nc(C)n(Cc3csc(-c4ccc(Cl)cc4)n3)c(=O)c2c1C	-8	-4
Cc1ccn2c(NC(=O)C3CCCC3)c(-c3ccccc3)nc2c1	36	2
COc1cccc(C2C=C(c3cccc([N+](=O)[O-])c3)Nc3ncnn32)c1OC (stereo unspecified)	49	-6
Cc1ccc(S(=O)(=O)c2cc3c(=O)n4ccccc4nc3n(Cc3ccco3)c2=N)cc1	52*	2
O=C1Nc2ccc(I)cc2C1=Cc1cc(Br)c(O)c(Br)c1	nt	-124
Cc1ccc(OCc2nnc(SCC(=O)NCc3ccccc3)o2)cc1	-1	-3
Cc1ccc(C(C(=O)Nc2ccc(C(C)C)cc2)N(Cc2ccco2)C(=O)c2cnccn2)cc1 (stereo unspecified)	69*	-9
Cc1[nH]c2ccccc2c1C(Nc1cccc(C(F)(F)F)c1)c1cccnc1 (stereo unspecified)	4	-7
Cc1ccccc1NC(=O)CN1CCC(c2nc(-c3ccccc3C)no2)CC1	-1	3
CC1CCC(NC(=O)CC2Sc3ccccc3NC2=O)CC1 (stereo unspecified)	-2	-4
CCCNC(=O)C1CCCN(c2nccc(C)n2)C1 (stereo unspecified)	4	-3
Cc1ccccc1NC(=O)N1CCC2(CC1)Nc1ccccc1-n1cccc12	33	-2
COC(=O)N1C/C=C\C(c2ccc(OC)cc2)N(Cc2ccc(F)cc2)C(=O)C1 (stereo unspecified)	26	-2
SMILES	mHTT CaM bind	Pf apPOL block
O=C(COc1ccc(Cl)cc1)N1CCN(c2nc(CN3CCCCC3)cs2)CC1	50*	-3
O=C(Nc1ccc2c(c1)CCCN2S(=O)(=O)c1ccccc1)OCc1ccccc1	-15	1
O=[N+]([O-])C1=C(Nc2ccc(Cl)c(Cl)c2)CS(=O)(=O)C1	75*	-3
Cc1nc2c(C(=O)NCCc3ccccc3)c[nH]n2c(=O)c1Cc1ccccc1F	29	-5
Cc1ccc(C(=O)Nc2ncccc2Cl)o1	-3	-6
COc1cc(C2c3cc4c(cc3OC3(O)CCCCC23)OCO4)cc(OC)c1OC (stereo unspecified)	32	nt
COc1cc(C(CC(=O)N2CCN(c3ccccc3)CC2)c2c(OC)cc(OC)c3ccc(=O)oc23)cc(OC)c1OC (stereo unspecified)	71*	-3
O=c1oc2c(-c3ccc(Br)cc3)cc(O)cc2s1	34	5
CCCCCCN1C[C@H](n2cc(C3CC3)nn2)[C@@H](O)C[C@@H]1c1ccc(OC)cc1	98*	-3
COc1cccc(C(=O)N2CCC(CCOc3ccc(F)cc3)CC2)c1	32	-2
Cc1cc2c(N3CCCC(C(=O)NCc4ccc(F)cc4F)C3)nccc2s1 (stereo unspecified)	-4	-3
O=c1ccc(-c2ccc(F)cc2)nn1CCc1nc(-c2cccc(Br)c2)no1	56*	-9
COc1cccc(Nc2nc(-c3ccc(F)cc3)cs2)c1	59*	-1
Cc1c(Cl)cccc1NC(=O)C1(C#N)CC1	-16	-3
O=c1oc2ccc(O)cc2s1	27	nt
CC1(C)CC(=O)C(C=Nc2ccccc2O)=C(O)C1	3	-3
c1ccc(C2C3=C(CCCC3)Nc3ncnn32)cc1 (stereo unspecified)	7	96*
CC(=O)c1ccc(N2CCN(Cc3cccc([N+](=O)[O-])c3)CC2)cc1	6	-7
Nc1ccc(C23CC4CC(C2)CC(c2ccc(N)cc2)(C4)C3)cc1	84*	-8
COc1cc(C(Nc2cccc(C)n2)c2ccc3ccc(C)nc3c2O)ccc1O (stereo unspecified)	97*	-79

Bioassay records: PubChem, University of Kansas High Throughput Screening Laboratory
